These results are taken from PubChem BioAssay AID1117283 (Broad Institute, 2014).

Measured potencies and affinities stand elsewhere. The source made the active and inactive calls.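 Rule for the calls: active = fluorescent signal decreased by at least 40%; inconclusive = no clear call, values can overlap the other calls; inactive = the rest, including activity opposite to the expected direction.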

The nature of this assay: inhibition of fibronectin matrix deposition – AH1F cells, Alexa488-fibronectin fluorescence, cherry-pick, set 2, dose response (AID 1117283).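 Note: AH1F fibroblasts given Alexa488-labelled fibronectin at 24 nM final.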

In the case of `C=C1C(=O)O[C@@H]2C[C@@H](C)[C@@H]3C=CC(=O)[C@@]3(C)[C@@H](O)[C@H]12`, the call was inactive.
